The labels stand for the following.
T1: UNK ZnF1-6 (called full-length) (human, UniProt Q9C0B0 30-357)
T1 sequence: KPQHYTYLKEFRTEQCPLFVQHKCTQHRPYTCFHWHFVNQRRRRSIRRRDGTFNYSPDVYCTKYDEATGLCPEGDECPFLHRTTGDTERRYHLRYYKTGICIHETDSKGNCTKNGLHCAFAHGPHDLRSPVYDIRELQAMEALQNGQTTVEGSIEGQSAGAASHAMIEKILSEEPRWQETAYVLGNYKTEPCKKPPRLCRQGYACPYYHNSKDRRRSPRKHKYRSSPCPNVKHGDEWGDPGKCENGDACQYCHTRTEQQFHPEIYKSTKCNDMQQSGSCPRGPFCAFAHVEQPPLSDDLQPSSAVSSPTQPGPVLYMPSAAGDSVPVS

B1: chr11:107429260:107429366:-|CDS|ENSG00000152404|unk|FALSE|unique (ssRNA)
RNA: GGGAGUUCUACAGUCCGACGAUCGAGGAAACCCACAUAUUCAGAUAAAGCACAAAAUUGUCAAGAAAGUAGAGAAUCAGACUUAGUAAAAUAUGGUAACAGUUCAAGGGAUAGAUAUGCUACAACAGAUACUGCAAAAAAUAGCAACAGAGGAUUGAGCAUCA
B2: chr7:5606511:5606625:+|3pUTR|ENSG00000075618|msi1_unk|FALSE|overlapping (ssRNA)
RNA: GGGAGUUCUACAGUCCGACGAUCGGGUGUCUUGGUCUUUUAUUUUUUGUAAGUGUCAUUUGUAUAACUCUAAACGCCCAUGAUAGUAGCUUCAAACUGGAAAUAGCGAAAUAAAAUAACUCAGUCUGCAGCCCCAGGCCGGCCCAACAGAGGAUUGAGCAUCA
B3: chr10:104129887:104130138:-|three_prime_utr|ENSG00000197748|control|control|control (ssRNA)
RNA: GGGAGUUCUACAGUCCGACGAUCAAAAAAUCAUUUCAUUUGGGUAAAAUGAUUUCCUUUUCUUUCUUACUGGGAAAUUGAAGUAGCAUGUCCUCUGAGUUGCAUGUUUUAGAUAAAAAAUUGUUUAAUUUUAGCCUUAAUUGUCAACAGAGGAUUGAGCAUCA
B4: chr15:38352922:38353023:+|3pUTR|ENSG00000166068|msi1|FALSE|unique (ssRNA)
RNA: GGGAGUUCUACAGUCCGACGAUCUACAUAUAAAUUUAUUUCUUUUGCAGAGCAUUAUAUUACUGGAUGUUUAAUUUACAAAAUAGUUGGGUAAAUGUUCCAACAAACUUUAAAGUACCUUGAAGUCAAAUUGUCUGUUUUUGUCAACAGAGGAUUGAGCAUCA
B5: chr11:62152232:62152344:+|3pUTR|ENSG00000149503|unk|FALSE|unique (ssRNA)
RNA: GGGAGUUCUACAGUCCGACGAUCUGCUCUGUAAAUAGUUGUUUUAAUUUAGCUGAAUGUUAGCAUUUUAGUCUUUGGCAUUUUAGCGUUUGGGAGGUAGAUUAAUAAAGUAUAUUCCUUCAAGCCUGCUGUUGAUACCAUGAACAACAGAGGAUUGAGCAUCA
B6: chr15:38352922:38353023:+|3pUTR|ENSG00000166068|msi1|total|mutant (ssRNA)
RNA: B4 RNA with U83C, A84C
B7: chr18:9400975:9401076:+|3pUTR|ENSG00000128791|msi1|FALSE|unique (ssRNA)
RNA: GGGAGUUCUACAGUCCGACGAUCUAUAAAAAUAGAUAAUGCUCUUGGACACAUUUUGUAUUAUUCAUGAUCUGAAUAGUAGUUAGUUAAAAGAUCAUUUGUAAUAUUAUGAUCAACUGUUAUAAAUUAAGGUCUUAAUACCUUCAACAGAGGAUUGAGCAUCA
B8: chr3:46835109:46836203:-|three_prime_utr|ENSG00000160808|control|control|control (ssRNA)
RNA: GGGAGUUCUACAGUCCGACGAUCUGAAGGCACAAGCUGUUCCAGUAUAAUAAAGAAAAUAAUUAAAUUAAGAAAAGUUAUACUAGAAAUAAGAUAUAGGUAUGAUUAUUAUUAAUCAUUAGUUUGUAGUAUUACUUUGUUCUACAACAGAGGAUUGAGCAUCA
B9: chr15:76949589:76949706:+|3pUTR|ENSG00000117906|msi1_unk|total|mutant (ssRNA)
RNA: GGGAGUUCUACAGUCCGACGAUCAUAAAUUUUUGUUUUUGUUCUAAGCCGAUUUAAUUUGGGAACUGACAGGACAAUGUUUUCCGGUUCCGCAUUUUGUUUAAAAACCUUUAAAGAAACCUUCCGAAGGACUCCGACCUCACACAACAGAGGAUUGAGCAUCA
B10: chr7:38725943:38726055:-|3pUTR|ENSG00000006715|unk|total|mutant (ssRNA)
RNA: GGGAGUUCUACAGUCCGACGAUCGAAAUUUUGGGGUCCACCGUGAAUAUUUUGUUAUUUAUUUGUUUGGCUCAUUCUUUAUACCGUAAUGGAAACAUAAGUCCCGGAGUCCGAAAUGAAUUUUUCCGACCUCCGUAAAACCAUCAACAGAGGAUUGAGCAUCA
B11: ENSG00000168003:stop:overlap|stop_codon|ENSG00000168003|stop_codon|NA|stop_codon (ssRNA)
RNA: GGGAGUUCUACAGUCCGACGAUCCUGACAUCCCAGGGGCUGUAAGUGCCAACAUGACUGUGAAGGUAAGAGUUCUAGAUGGGUAGAAACUGACCGGUGGAGGGUGGGCUGGGCUUGUAGAAGUCUGUACCCAGGGGAGCCCCUCAACAGAGGAUUGAGCAUCA
B12: chr4:67617988:67618115:-|3pUTR|ENSG00000033178|unk|total|mutant (ssRNA)
RNA: GGGAGUUCUACAGUCCGACGAUCAAAUGCCGAAUGUUAAAAAUUAUUGCCCGGGCCGUCUUUUUUUUUUCCAGAAACCUAAUCCGGGUAUUAAAUUUUGUGUUUUUUUUGUUUUUUUUUUUUAAACAGAAGCAUGUUAUUUCACAACAGAGGAUUGAGCAUCA
B13: chr4:138171112:138171219:-|3pUTR|ENSG00000151012|msi1|FALSE|unique (ssRNA)
RNA: GGGAGUUCUACAGUCCGACGAUCUUUUUUUUUUUCACAUCAGUUUGAUCAGGAAAGUGUAUAACACAUCUUAGAGCAAGAGUUAGUUUGGUAUUAAAUCCUCAUUAGAACAACCACCUGUUUCACUAAUAACUUACCCCUGAUCAACAGAGGAUUGAGCAUCA
B14: chr4:168926953:168927063:+|3pUTR|ENSG00000129116|msi1_unk|FALSE|overlapping (ssRNA)
RNA: GGGAGUUCUACAGUCCGACGAUCCAAAAGAGUUUUCUAACAAGGUUAAUACCUUAGUUCUUAACAUUUUUUUUCUUUAUGUGUAGUGUUUUCAUGCUACCUUGGUAGGAAACUUAUUUACAAACCAUAUUAAAAGGCUAAUUUCAACAGAGGAUUGAGCAUCA
B15: chr2:16549458:16552935:-|three_prime_utr|ENSG00000197872|control|control|control (ssRNA)
RNA: GGGAGUUCUACAGUCCGACGAUCUUGCUACUGGAGUCCUUUAACAACAUCUAUAACGAUAAAAAAUUCCUAAUUGUUUGUGGUAGUAUUUUAAUUCUAGAUGUGUUAUCUCUCUGGGAAGUAUAGUUUAUAGAAACACAAAAUCAACAGAGGAUUGAGCAUCA
B16: chr11:69651696:69651723:+|3pUTR|ENSG00000110092|msi1_unk|total|mutant (ssRNA)
RNA: GGGAGUUCUACAGUCCGACGAUCGAGGAUCCGGUUCCAUCCUUUACGUGUUUAAAAAAAAGCAUAAAAACAUUUUAAAAACACCGAAAAAUUCAGCAAACCAUUUUUAAAGCCGAAGAGGGUUUCCGGCCGAAAAACAUAUUCCAACAGAGGAUUGAGCAUCA
B17: chr4:67617988:67618115:-|3pUTR|ENSG00000033178|unk|FALSE|unique (ssRNA)
RNA: B12 RNA with C29U, C30A, C50U, C51A, C55U, C56A, C83U, C84A
B18: chr4:168926953:168927063:+|3pUTR|ENSG00000129116|msi1_unk|total|mutant (ssRNA)
RNA: B14 RNA with U54C, A55C, U83C, A84C, U105C, A106C
B19: chr11:69651696:69651723:+|3pUTR|ENSG00000110092|msi1_unk|FALSE|overlapping (ssRNA)
RNA: B16 RNA with C30U, C31A, C83U, C84A, C112U, C113A, C125U, C126A, C129U, C130A
B20: chr11:69651733:69651797:+|3pUTR|ENSG00000110092|msi1_unk|FALSE|overlapping (ssRNA)
RNA: GGGAGUUCUACAGUCCGACGAUCAAAACAUUUUAAAAACAUAGAAAAAUUCAGCAAACCAUUUUUAAAGUAGAAGAGGGUUUUAGGUAGAAAAACAUAUUCUUGUGCUUUUCCUGAUAAAGCACAGCUGUAGUGGGGUUCUAGCAACAGAGGAUUGAGCAUCA

Drawing on publication PMC12136788, this text covers binding signal for 20 molecules.

Changes are numbered by the printed parent chain. The full ranking holds about 5,800 sequences; the median of “enrichment r” is about 0.68, and the highest 2% start at about 11. The sample as a whole holds a higher share of the highest values than the screen did.

This experiment has as its target T1, UNK ZnF1-6 (called full-length). The experiment is described as follows: nsRBNS (natural sequence RNA bind-n-seq); RBNS binding buffer (assumed for nsRBNS): 25 mM Tris pH 7.5, 150 mM KCl, 3 mM MgCl2, 0.01% Triton X-100, 500 ug/ml BSA, 20 U/ml SUPERase-In, 4 C; UNK is unkempt and MSI1 is Musashi-1; names of the RNAs are library labels; protein concentration not given here; high values mean tight binding.
In turn, B1 came in with a binding signal of 1.66 enrichment R.

Consider B2, for which the binding signal is 1.39 enrichment R.

B3 registered a binding signal of 13.5 enrichment R.

Turning to B4, the binding signal came out at 1.48 enrichment R.

On to B5, for which the binding signal came out at 110 enrichment R.

B6 yielded a binding signal of 0.824 enrichment R.

For the molecule B7, the binding signal is 2.18 enrichment R.

On to B8, for which the binding signal worked out at 4.03 enrichment R.

Regarding B9, the binding signal is 0.382 enrichment R.

Consider B10, for which the binding signal stood at 0.419 enrichment R.

Molecule B11 displayed a binding signal of 0.906 enrichment R.

Regarding B12, the binding signal was found to be 0.765 enrichment R.

Molecule B13 showed a binding signal of 2.58 enrichment R.

B14 came in with a binding signal of 20.1 enrichment R.

B15 returned a binding signal of 4.45 enrichment R.

In the case of B16, the binding signal is 0.444 enrichment R.

With B17, the binding signal worked out at 28.1 enrichment R.

In turn, B18 displayed a binding signal of 1.12 enrichment R.

With B19, the binding signal was determined as 13.5 enrichment R.

B20 yielded a binding signal of 8.88 enrichment R.
